Holding throughout (set-up): scale not given: direction of the effect not stated beside the values
In assay [1] the target is Protein translocase subunit SecA (Escherichia coli (strain K12)) (UniProt P10408). The experiment in a line: Assay to Identify E. coli SecA ATPase Inhibitors. The class given is functional. Particulars: 30 µM.
In assay [2] the target is T1, Ubiquitin-activating enzyme e1, putative (Leishmania donovani (strain BPK282A1)) (UniProt E9BSI1).
T1 sequence (whole entry): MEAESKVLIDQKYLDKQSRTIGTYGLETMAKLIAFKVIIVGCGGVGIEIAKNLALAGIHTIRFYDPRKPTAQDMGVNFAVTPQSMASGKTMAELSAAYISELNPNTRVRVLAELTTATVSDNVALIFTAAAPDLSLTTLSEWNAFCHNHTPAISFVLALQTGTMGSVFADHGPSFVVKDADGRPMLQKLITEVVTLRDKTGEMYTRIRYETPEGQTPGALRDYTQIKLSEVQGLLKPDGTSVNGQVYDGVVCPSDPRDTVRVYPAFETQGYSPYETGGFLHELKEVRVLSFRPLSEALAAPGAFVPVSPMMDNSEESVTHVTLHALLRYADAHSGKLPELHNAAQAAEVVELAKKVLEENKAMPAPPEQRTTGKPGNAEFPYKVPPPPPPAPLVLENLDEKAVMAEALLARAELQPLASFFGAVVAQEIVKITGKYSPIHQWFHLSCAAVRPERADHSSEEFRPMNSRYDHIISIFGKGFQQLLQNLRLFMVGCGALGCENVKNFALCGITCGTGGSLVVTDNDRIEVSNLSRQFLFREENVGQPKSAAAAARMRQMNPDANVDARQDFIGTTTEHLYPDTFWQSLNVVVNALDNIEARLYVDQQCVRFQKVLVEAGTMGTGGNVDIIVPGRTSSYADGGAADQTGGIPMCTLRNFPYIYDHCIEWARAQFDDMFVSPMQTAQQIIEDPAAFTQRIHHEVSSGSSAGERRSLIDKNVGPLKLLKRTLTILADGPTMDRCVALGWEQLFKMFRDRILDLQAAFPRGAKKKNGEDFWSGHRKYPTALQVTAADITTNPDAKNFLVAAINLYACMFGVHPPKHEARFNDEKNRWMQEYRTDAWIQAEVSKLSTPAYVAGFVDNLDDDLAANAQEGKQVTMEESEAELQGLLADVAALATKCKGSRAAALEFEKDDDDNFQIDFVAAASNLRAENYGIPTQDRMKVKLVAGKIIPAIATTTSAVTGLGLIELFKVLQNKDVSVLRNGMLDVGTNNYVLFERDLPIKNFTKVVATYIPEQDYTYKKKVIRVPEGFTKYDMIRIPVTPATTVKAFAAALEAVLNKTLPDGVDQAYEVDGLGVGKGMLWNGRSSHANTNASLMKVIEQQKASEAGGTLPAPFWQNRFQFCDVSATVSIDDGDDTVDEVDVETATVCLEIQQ
Put plainly: Leishmania donovani Ubiquitin Activating Enzyme (LdE1). It is filed as functional. As to conditions: 30 µM.

The target in assay [3] is AMP-activated protein kinase, AMPK (Homo sapiens) (UniProt P54646+O43741+P54619+Q9UGJ0+Q9Y478+Q13131+Q9UGI9). Put plainly: AMP-dependent Kinase enzyme assay. An in vitro enzyme assay that detects ADP turnover that is directly proportional to AMPK activity. This uses naive AMPK that is activated during the assay with MK-8722. It is filed as functional. As to conditions: 30 µM.

Assay [4] has as its target Sialic acid-binding Ig-like lectin 9 (Homo sapiens) (UniProt Q9Y336). Put plainly: Hs-Siglec9 ALPHAscreen SOP 20170721. Particulars: 10 µM.
Another assay concerns Trypanosoma cruzi. The experiment in a line: Trypanosoma cruzi phosphomannomutase and mannose-1-phosphate guanylyltransferase assay. It is filed as functional. Particulars: 10 µM.
The target in assay [5] is T2, Arginase-2, mitochondrial (Homo sapiens) (UniProt P78540).
T2 sequence (whole entry): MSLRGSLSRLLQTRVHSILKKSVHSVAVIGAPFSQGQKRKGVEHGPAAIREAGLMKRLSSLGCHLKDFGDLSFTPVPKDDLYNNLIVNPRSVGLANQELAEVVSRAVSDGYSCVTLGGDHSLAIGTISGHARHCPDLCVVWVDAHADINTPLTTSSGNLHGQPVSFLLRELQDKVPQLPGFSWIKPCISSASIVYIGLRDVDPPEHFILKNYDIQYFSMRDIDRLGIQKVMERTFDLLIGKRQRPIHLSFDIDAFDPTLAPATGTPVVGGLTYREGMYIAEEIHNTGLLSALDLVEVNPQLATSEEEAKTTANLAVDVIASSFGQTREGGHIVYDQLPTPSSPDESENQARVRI
Put plainly: in vitro enzyme assay to detect the production of urea directly proportional to the activity of Arginase II. Also: in the data most compounds retested in dose-response had high values. The class given is functional. Particulars: 33.3 µM.

In assay [6] the target is T3, Proteasome subunit beta (Trypanosoma cruzi) (UniProt O96673).
T3 sequence (whole entry): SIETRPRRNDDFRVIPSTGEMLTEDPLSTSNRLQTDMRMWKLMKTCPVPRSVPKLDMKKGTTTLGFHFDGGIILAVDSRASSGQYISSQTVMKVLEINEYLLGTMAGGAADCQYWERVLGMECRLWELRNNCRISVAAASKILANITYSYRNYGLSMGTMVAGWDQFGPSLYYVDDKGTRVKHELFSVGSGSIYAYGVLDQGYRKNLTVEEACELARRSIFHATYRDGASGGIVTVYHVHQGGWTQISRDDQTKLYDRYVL
The experiment in a line: Trypanosoma cruzi proteasome chymotrypsin-like activity (TcProtChymo) assay. Also: in the data most compounds retested in dose-response had high values. Particulars: 9.37 µM. The class given is functional.

Another assay is filed under the species Homo sapiens. Put plainly: To identify inhibition of the IFN signalling (Jak-Stat) pathway via expression of an eGFP reporter gene under the control of an IFN-stimulated response element (ISRE) containing MxA promoter. The class given is functional. Particulars: 30 µM. For orientation: Reporter assays use an easily measured gene product as a stand-in for the process of interest.

In assay [7] the target is T4, Tyrosyl-tRNA synthetase, putative (Trypanosoma cruzi (strain CL Brener)) (UniProt Q4DSP6).
T4 sequence (whole entry): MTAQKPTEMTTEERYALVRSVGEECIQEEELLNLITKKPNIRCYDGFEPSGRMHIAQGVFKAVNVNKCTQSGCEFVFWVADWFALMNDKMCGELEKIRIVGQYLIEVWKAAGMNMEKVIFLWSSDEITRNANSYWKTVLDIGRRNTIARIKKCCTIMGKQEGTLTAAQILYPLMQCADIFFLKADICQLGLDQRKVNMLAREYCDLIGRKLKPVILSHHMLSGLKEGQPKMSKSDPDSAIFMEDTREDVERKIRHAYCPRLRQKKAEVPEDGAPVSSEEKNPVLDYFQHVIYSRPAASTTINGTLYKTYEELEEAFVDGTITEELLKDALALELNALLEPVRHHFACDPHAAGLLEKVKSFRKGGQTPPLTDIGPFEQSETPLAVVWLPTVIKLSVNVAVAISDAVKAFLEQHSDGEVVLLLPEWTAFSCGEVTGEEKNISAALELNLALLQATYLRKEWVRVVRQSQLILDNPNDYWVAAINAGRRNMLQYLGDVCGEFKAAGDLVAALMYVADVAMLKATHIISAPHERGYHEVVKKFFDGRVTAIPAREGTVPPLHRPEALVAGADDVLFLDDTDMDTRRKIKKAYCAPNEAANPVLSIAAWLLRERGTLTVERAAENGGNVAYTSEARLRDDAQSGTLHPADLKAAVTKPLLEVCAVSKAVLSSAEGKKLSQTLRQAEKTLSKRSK
Put plainly: Trypanosoma cruzi tyrosyl tRNA synthetase (TcYRS) _High Tyrosine SOP. Also: in the data most compounds retested in dose-response had high values. As to conditions: 30 µM. It is filed as functional.

In assay [8] the target is T4, Tyrosyl-tRNA synthetase, putative (Trypanosoma cruzi (strain CL Brener)). The experiment in a line: Trypanosoma cruzi tyrosyl tRNA synthetase (TcYRS) SOP. It is filed as functional. Particulars: 30 µM.
For assay [9], the target named is Chromo domain-containing protein 1 (Saccharomyces cerevisiae (strain ATCC 204508 / S288c) (Baker's yeast)) (UniProt P32657). Put plainly: ScCHD-1 Enzyme Inhibition Assay. Also: in the data most compounds retested in dose-response had high values. The class given is functional. Particulars: 30 µM.
Chain of Chromo domain-containing protein 1 (Saccharomyces cerevisiae (strain ATCC 204508 / S288c) (Baker's yeast)) (P32657 whole entry, the tested form may be a part): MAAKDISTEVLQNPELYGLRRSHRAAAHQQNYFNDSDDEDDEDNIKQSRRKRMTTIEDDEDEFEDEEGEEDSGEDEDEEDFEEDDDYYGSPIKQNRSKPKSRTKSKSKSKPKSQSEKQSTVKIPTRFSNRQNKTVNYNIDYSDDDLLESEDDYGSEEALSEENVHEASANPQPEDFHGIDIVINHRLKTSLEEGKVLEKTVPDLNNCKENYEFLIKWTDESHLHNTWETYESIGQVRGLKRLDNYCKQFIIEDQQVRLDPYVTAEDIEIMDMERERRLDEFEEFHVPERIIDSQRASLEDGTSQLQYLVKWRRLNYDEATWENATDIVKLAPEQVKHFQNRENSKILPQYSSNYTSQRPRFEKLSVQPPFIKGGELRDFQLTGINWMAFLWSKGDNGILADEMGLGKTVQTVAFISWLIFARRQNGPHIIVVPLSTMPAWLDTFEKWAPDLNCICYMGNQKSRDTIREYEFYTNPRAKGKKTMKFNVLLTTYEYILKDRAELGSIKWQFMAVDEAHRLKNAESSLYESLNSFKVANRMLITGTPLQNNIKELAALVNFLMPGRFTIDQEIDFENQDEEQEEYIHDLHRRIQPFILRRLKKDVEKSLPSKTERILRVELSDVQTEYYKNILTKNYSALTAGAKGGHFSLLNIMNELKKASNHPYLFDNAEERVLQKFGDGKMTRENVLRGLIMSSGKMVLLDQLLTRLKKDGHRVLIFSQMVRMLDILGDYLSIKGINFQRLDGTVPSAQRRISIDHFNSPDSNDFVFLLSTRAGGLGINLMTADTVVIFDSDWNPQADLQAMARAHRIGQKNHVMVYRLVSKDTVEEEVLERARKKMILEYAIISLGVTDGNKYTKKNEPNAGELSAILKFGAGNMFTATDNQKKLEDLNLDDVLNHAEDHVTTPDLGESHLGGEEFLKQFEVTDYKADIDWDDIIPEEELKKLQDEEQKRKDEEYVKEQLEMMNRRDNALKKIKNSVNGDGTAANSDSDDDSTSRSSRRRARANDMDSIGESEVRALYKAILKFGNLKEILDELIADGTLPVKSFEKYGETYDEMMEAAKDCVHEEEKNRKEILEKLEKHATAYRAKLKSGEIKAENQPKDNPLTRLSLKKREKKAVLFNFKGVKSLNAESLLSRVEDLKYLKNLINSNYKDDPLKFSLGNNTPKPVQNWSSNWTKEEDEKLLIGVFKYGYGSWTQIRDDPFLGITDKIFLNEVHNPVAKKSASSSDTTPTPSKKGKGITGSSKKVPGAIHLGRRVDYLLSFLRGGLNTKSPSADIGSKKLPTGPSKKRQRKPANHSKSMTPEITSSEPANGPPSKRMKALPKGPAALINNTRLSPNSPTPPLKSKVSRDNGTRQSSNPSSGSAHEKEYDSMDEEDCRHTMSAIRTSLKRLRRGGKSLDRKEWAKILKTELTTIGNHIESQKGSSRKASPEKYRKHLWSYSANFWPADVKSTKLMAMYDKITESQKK

For some of these results: Measured potencies and affinities stand elsewhere.

Chain of Sialic acid-binding Ig-like lectin 9 (Homo sapiens) (Q9Y336 whole entry): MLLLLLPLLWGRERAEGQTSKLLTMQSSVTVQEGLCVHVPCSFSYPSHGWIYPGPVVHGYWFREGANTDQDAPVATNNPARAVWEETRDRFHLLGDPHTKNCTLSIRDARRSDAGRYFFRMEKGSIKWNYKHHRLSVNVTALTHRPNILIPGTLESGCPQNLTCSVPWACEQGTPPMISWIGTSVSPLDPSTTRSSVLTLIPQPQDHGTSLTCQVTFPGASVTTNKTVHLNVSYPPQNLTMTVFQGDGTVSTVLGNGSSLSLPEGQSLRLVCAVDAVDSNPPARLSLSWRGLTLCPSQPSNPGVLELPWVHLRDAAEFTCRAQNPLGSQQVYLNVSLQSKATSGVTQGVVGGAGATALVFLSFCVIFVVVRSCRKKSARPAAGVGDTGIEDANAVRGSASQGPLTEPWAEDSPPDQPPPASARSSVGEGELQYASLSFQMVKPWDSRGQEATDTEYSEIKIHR
Chain of Protein translocase subunit SecA (Escherichia coli (strain K12)) (P10408 whole entry): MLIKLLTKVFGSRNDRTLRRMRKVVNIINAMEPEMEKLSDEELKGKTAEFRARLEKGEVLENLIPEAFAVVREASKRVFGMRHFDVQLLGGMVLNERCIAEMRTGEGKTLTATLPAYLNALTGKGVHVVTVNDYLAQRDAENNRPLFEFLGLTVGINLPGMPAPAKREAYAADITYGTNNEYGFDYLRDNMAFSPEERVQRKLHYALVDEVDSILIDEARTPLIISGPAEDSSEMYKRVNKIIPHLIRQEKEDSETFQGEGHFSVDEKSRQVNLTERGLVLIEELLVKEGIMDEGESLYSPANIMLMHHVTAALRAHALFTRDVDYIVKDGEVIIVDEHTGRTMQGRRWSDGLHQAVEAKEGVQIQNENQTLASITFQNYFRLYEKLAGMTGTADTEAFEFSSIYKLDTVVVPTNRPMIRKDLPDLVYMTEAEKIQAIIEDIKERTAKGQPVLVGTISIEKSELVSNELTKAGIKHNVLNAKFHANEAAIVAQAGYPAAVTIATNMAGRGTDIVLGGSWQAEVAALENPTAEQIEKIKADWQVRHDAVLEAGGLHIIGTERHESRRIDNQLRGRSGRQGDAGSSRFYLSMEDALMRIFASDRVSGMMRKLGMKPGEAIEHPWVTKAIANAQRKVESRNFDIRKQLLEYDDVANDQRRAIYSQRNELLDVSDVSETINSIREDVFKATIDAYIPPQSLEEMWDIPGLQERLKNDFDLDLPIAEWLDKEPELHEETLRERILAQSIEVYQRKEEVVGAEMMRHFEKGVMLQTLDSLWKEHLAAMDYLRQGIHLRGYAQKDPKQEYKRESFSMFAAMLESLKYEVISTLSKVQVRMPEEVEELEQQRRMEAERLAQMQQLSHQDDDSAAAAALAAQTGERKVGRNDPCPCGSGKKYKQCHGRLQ

Consider `Cc1cnc(CN2CCOC(CNc3cccnn3)C2)cn1` (stereo unspecified), for which the Percent Effect in [1] is 0.476%; in [2], -7.79%; in [3], -0.781%; in [4], 0.564%; with Trypanosoma cruzi it was -6.74%; in assay [5], 8.54%. Moreover, the Percent Effect was 0.676% in assay [6]; 17.9% in the assay listed under Homo sapiens; 0.971% in [7]; -2.44% in assay [8]; -5.93% in [9].
In the case of `CCC(=O)N1CCC2(COCc3c(C)nc(N(C)C)nc32)C1` (stereo unspecified), the Percent Effect is -9.59% in assay [1]; 0% in assay [2]; 0.948% in assay [3]; 16.9% in assay [4]; -0.586% in the assay with Trypanosoma cruzi; -0.417% in assay [5]. Besides, the Percent Effect was 10.7% in [6]; 4.78% in the assay filed under Homo sapiens; 0% in [7]; 3.66% in assay [8]; -4.5% in assay [9].
In the case of `Cc1cc(NC(=O)CN2CCOC(Cn3cccn3)C2)n(C)n1` (stereo unspecified), the Percent Effect in [1] was -5.44%; in assay [2], 0%; in assay [3], 5.74%; in [4], -1.25%; with Trypanosoma cruzi, 1.27%; in [5] it was -1.05%. The Percent Effect in [6] was -1.86%; in the assay filed under Homo sapiens, 15.9%; in assay [7] it was 2.86%; in assay [8], 9.41%; in assay [9], -16.3%.
Regarding `c1csc(-c2nc(CN3CCOC(Cn4cccn4)C3)co2)c1` (stereo unspecified), the Percent Effect in assay [1] was -4.59%; in assay [2], 18.9%; in assay [3] it was -12.4%; in assay [4], 19.6%; in the assay on Trypanosoma cruzi it was 6.32%; in assay [5], -8.82%. The Percent Effect in assay [6] was 9.01%; in the assay listed under Homo sapiens, 16.2%; in assay [7], 7.39%; in assay [8] it was 23.5%; in assay [9], -11.2%.
Turning to `Cc1nc(C)n(CC2CCCN2CC(=O)NCCc2ccccc2)n1` (stereo unspecified), the Percent Effect came out at 0.351% in assay [1]; 0% in assay [2]; 2.9% in [3]; 4.24% in assay [4]; 1.37% in the assay on Trypanosoma cruzi; 1.36% in [5]. Moreover, the Percent Effect in assay [6] is 12.4%; in the assay filed under Homo sapiens, -18.8%; in assay [7], 1.07%; in [8] it was 2.5%; in [9], -5.02%.
On to `Cn1cc(CN2CCc3c(nc(-c4ccccn4)[nH]c3=O)C2)cn1`, for which the Percent Effect was -4.53% in assay [1]; 2.67% in assay [2]; 8.84% in assay [3]; 5.72% in assay [4]; -2.56% in the assay on Trypanosoma cruzi; -1.17% in assay [5]. Also, the Percent Effect is 6.78% in [6]; -0.565% in the assay listed under Homo sapiens; 12.8% in [7]; 19.2% in [8]; -1.71% in [9].
Take `Cc1cnc(C)c(N2CCN(Cc3ccc(-c4cc[nH]n4)o3)CC2)n1`: the Percent Effect in assay [1] was -0.779%; in assay [2], 10.7%; in assay [3], -20.1%; in [4] it was 21.3%; with Trypanosoma cruzi, 5.94%; in assay [5] it was 7.29%. The Percent Effect in [6] was 22.7%; in the assay listed under Homo sapiens, 32%; in [7], 7.1%; in assay [8], 16.1%; in [9] it was -4.34%.
Consider `Cc1nn(C)c(C)c1NC(=O)CN1CCc2c(nc(C3CC3)n2C)C1`, for which the Percent Effect in assay [1] is 0.84%; in [2] it was -5.41%; in assay [3], 0.981%; in assay [4] it was 13.1%; in the assay with Trypanosoma cruzi, 6.76%; in assay [5], -5.71%. Further, the Percent Effect is 4.14% in assay [6]; 1.97% in the assay filed under Homo sapiens; -0.529% in [7]; 7.32% in assay [8]; -8.76% in assay [9].
For the molecule `Cc1noc(C)c1CN(C)C(=O)c1ccc(NC2CC2)nc1`, the Percent Effect is -1.87% in assay [1]; 15.8% in assay [2]; -5.49% in assay [3]; 6.74% in assay [4]; 1.59% in the assay with Trypanosoma cruzi; 2.88% in [5]. Besides, the Percent Effect in assay [6] is 5.84%; in the assay filed under Homo sapiens it was -7.41%; in assay [7], 9.36%; in assay [8] it was 18.5%; in assay [9] it was -4.25%.
Consider `CNC(=O)C1CCN(C(=O)c2cccn2Cc2cccs2)CC1`, for which the Percent Effect is -4.47% in assay [1]; -2.6% in [2]; 1.37% in [3]; -5.3% in assay [4]; -5.99% with Trypanosoma cruzi; 2.85% in assay [5]. The Percent Effect was 6.25% in [6]; 40.1% in the assay filed under Homo sapiens; 6.8% in assay [7]; 9.76% in assay [8]; -7.72% in [9].
In the case of `CCc1nc(C2CCCN(C(=O)c3cn(C)nc3C)C2)no1` (stereo unspecified), the Percent Effect in [1] is -2.94%; in [2] it was 5.41%; in assay [3] it was -8.22%; in assay [4], 13.8%; with Trypanosoma cruzi, 7.89%; in assay [5], 0.185%. Further, the Percent Effect came to 5.57% in [6]; 9% in the assay listed under Homo sapiens; 3.96% in assay [7]; 13.4% in [8]; 65.5% in [9].

Values taken from ChEMBL document CHEMBL3988442, “University of Dundee, Small-Polar-MMV Screening Library” (2021).
